Assay [1] deals with Albumin (Bos taurus) (UniProt P02769). The experiment in a line: compounds binding labelled BSA control protein – biochemical, small-molecule microarray, Alexa647 label, 635/667 nm fluorescence, artefact control for SMM control protein annotation, profiling panel (AID 1118).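 Note: score merges 667 nm emission intensity and signal-to-noise per printed compound spot.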 As to conditions: BSA-A647 binding, fluorescence 635 nm, higher = more signal.
The nature of assay [2]: probe aXIP binding to arrayed compounds – biochemical, NeuroSMM set, 635/667 nm fluorescence, primary screen (AID 1119).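 Note: probe is the protein aXip251-270 applied at 1 µg/mL to compound-printed slides; binding of probe to printed compounds measured as 667 nm fluorescence plus signal to noise.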 As to conditions: small-molecule microarray, higher = more signal, called active from +8 up or from −8 down.
Assay [3] can be described thus: probe aNOTCH3 binding on compound microarray – biochemical, small-molecule microarray, 635/667 nm fluorescence, primary screen (AID 1120).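 Note: probe is a biotin-tagged antibody raised against NOTCH3 rather than NOTCH3 protein; score merges spot fluorescence near 667 nm with spot signal to noise.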 As to conditions: higher = more signal.
Assay [4] can be described thus: probe aNOTCH2 binding on compound microarray – biochemical, small-molecule microarray, 635/667 nm fluorescence, primary screen (AID 1121).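 Note: score merges feature fluorescence read at 667 nm with its signal to noise.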 As to conditions: higher = more signal.
The target in assay [5] is Carbonic anhydrase 2 (Homo sapiens) (UniProt P00918). The assay can be described thus: compounds binding carbonic anhydrase 2 – biochemical, small-molecule microarray, Alexa647-labelled CAII, profiling panel (AID 1122). As to conditions: CAII-A647 binding fluorescence, higher = more signal.
Assay [6] in a line: COS7 lysate on small-molecule microarray, probe aHis, 635 nm (AID 1123).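 Note: z-score combines 667nm fluorescence intensity with signal-to-noise per printed compound spot.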 As to conditions: COS7 cell lysate, fluorescence, higher = more signal.
The nature of assay [7]: probe aLAP1 signal on lysate-treated microarray – cell lysate, small-molecule microarray, COS7 lysate, primary screen (AID 1124).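 Note: lysate comes from COS7 cells expressing LAP1 and is applied at 0.3 µg/mL; score merges spot fluorescence near 667 nm with signal-to-noise over triplicate slides.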 As to conditions: probe aLAP1, fluorescence, higher = more signal.
For assay [8], the system named is Sam68 (KHDRBS1). The assay can be described thus: compounds binding KHDRBS1 protein – biochemical, small-molecule microarray, 635 nm fluorescence, primary screen (AID 1125).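 Note: score merges 667 nm channel intensity with signal to noise over triplicate slides.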 As to conditions: higher = more signal.
In assay [9] the test system is Chordin-like protein 2 (CHRDL2). The experiment in a line: compounds binding chordin-like 2 – biochemical, small-molecule microarray, 635 nm fluorescence, primary screen (AID 1126).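 Note: printed compound slides probed with Chrdl2 protein at 4 µg/mL for 1 h at 4 C; score merges 667 nm emission intensity with signal to noise over three replicate slides.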 As to conditions: fluorescence 635 nm, higher = more signal.
Assay [10] concerns the target Concanavalin-A (Canavalia ensiformis) (UniProt P02866). The experiment in a line: compounds binding concanavalin A lectin – biochemical, small-molecule microarray, Alexa647 label, 635 nm, artefact control for SMM control protein annotation, primary screen (AID 1127).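 Note: z combines 667 nm emission intensity with signal-to-noise across three replicate slides.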 As to conditions: ConA-A647 binding fluorescence, higher = more signal.
A short description of assay [11]: compounds binding Alexa647 anti-His antibody – biochemical, small-molecule microarray, 635 nm fluorescence, artefact control for SMM control protein annotation, primary screen (AID 1128).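 Note: score merges feature fluorescence with signal-to-noise for each printed compound spot.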 As to conditions: higher = more signal.
Assay [12] concerns Human papillomavirus type 1a E7 protein (residues 1-88). The assay can be described thus: HPV1a E7 small-molecule binders, primary screen, biochemical, small-molecule microarray, residues 1-88, 635 nm (AID 1129). As to conditions: small-molecule microarray binding, fluorescence 635 nm; higher = more signal.
Assay [13] addresses Focal adhesion kinase 1 (Homo sapiens) (UniProt Q05397). The experiment in a line: PTK2 protein binding on printed compound slides – biochemical, small-molecule microarray, 635/667 nm fluorescence, BSA, DTT, primary screen (AID 1130).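 Note: composite of spot emission at 667 nm and signal to noise over triplicate slides.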 As to conditions: 635 nm fluorescence, higher = more signal.
Assay [14] concerns Fibrinogen (Alexa647-labelled). The assay can be described thus: Alexa647-fibrinogen binding to printed small molecules – biochemical, small-molecule microarray, 635/667 nm fluorescence, artefact control for SMM control-protein annotation, profiling panel (AID 1131).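 Note: z-score merges 667 nm fluorescence with per-spot signal-to-noise over triplicate slides.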 As to conditions: fibrinogen-A647 binding fluorescence, higher = more signal.
Assay [15] concerns the target Follistatin (Homo sapiens) (UniProt P19883). The experiment in a line: FST protein binding to printed compounds – biochemical, small-molecule microarray, 635/667 nm fluorescence, primary screen (AID 1132). As to conditions: 635 nm fluorescence, higher = more signal.
Assay [16] concerns the target Fibroblast growth factor 2 (Homo sapiens) (UniProt P09038). The assay can be described thus: basic fibroblast growth factor binding to printed compounds – biochemical, small-molecule microarray, 635/667 nm fluorescence, primary screen (AID 1133). As to conditions: FGF2, fluorescence 635/667, higher = more signal.
The nature of assay [17]: JC-1 mitochondrial potential readout, lung cancer cells – cell-based, A549, JC-1 fluorescence, basal, 24 h, 100 nL, profiling panel (AID 1138).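 Note: A549 lung adenocarcinoma cells under basal conditions with no added stimulus; test concentration not given here.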 As to conditions: higher = more signal.
Assay [18] has as its system Lefty1. The assay can be described thus: Lefty1 protein binding to printed compounds – biochemical, small-molecule microarray, 635/667 nm fluorescence, primary screen (AID 1139). As to conditions: fluorescence 635/667, higher = more signal.
Assay [19] has as its system wheat germ agglutinin (Triticum aestivum), Alexa647-labelled. The experiment in a line: Alexa647-WGA lectin binding to printed small molecules – biochemical, small-molecule microarray, 635/667 nm fluorescence, artefact control for SMM control-protein annotation, profiling panel (AID 1140).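 Note: score merges 667 nm feature emission with signal to noise over triplicate slides.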 As to conditions: WGA-A647 binding, 635 nm fluorescence, higher = more signal.
Assay [20] deals with Luciferin 4-monooxygenase (Photinus pyralis) (UniProt P08659). The experiment in a line: inhibition of purified Photinus pyralis luciferase – biochemical, luminescence, purified enzyme, 2006 set, primary screen (AID 1141).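 Note: cell-free assay with purified firefly luciferase at 100 ng per well in PBS; test concentration not given here.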 As to conditions: purified firefly luciferase, SteadyGlo luminescence, 30 min; higher = more signal, called active from +8 up or from −8 down.
Chain of Luciferin 4-monooxygenase (Photinus pyralis) (P08659 whole entry, looked up): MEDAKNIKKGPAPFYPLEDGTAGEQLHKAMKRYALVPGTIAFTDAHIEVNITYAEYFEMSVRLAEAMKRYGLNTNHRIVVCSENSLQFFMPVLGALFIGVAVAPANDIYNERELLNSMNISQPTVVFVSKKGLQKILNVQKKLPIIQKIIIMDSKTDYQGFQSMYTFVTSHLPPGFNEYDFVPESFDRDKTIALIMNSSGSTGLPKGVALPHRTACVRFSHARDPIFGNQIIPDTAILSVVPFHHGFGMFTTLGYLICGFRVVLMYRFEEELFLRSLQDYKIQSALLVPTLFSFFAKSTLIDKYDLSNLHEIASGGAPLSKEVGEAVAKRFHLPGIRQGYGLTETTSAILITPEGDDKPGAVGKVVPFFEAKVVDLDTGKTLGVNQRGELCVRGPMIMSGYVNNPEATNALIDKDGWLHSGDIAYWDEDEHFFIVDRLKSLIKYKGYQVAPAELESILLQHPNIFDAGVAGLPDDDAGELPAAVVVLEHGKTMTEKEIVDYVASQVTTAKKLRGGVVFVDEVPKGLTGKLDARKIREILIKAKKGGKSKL

Molecules are shown by their SMILES. Calls of active or inactive are those of the source.

Chain of Follistatin (Homo sapiens) (P19883 whole entry, looked up): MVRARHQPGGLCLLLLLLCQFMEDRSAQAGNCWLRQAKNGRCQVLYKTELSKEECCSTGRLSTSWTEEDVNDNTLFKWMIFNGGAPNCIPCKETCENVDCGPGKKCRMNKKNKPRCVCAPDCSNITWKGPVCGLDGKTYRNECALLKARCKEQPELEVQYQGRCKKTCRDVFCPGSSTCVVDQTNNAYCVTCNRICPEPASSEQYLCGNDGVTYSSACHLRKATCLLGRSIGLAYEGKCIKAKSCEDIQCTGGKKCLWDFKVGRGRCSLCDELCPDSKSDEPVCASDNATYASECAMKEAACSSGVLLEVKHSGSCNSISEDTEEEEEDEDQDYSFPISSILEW
Chain of Fibroblast growth factor 2 (Homo sapiens) (P09038 whole entry, looked up): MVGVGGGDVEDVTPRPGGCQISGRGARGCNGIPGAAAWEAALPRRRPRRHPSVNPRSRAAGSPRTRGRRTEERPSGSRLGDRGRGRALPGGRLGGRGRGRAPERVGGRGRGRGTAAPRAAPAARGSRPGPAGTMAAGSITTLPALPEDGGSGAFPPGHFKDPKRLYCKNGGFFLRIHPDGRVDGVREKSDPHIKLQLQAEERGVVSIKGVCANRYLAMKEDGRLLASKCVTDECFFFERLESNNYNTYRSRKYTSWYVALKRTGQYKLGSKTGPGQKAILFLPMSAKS
Chain of Albumin (Bos taurus) (P02769 whole entry, looked up): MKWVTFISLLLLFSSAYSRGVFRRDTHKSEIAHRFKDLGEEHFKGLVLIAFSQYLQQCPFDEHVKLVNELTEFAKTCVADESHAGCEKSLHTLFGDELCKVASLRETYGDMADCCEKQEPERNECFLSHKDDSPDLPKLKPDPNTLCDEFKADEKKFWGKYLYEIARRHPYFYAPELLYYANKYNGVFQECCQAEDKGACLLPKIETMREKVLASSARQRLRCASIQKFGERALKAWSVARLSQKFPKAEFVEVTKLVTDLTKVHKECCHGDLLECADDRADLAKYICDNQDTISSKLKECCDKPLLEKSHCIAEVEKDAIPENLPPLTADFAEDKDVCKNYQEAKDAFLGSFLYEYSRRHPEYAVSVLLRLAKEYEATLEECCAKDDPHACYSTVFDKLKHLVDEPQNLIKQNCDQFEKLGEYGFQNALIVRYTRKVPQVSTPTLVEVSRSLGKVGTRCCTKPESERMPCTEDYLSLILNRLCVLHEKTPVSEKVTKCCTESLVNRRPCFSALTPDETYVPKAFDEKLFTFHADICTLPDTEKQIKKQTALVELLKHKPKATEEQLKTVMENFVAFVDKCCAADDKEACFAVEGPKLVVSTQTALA
Chain of Concanavalin-A (Canavalia ensiformis) (P02866 whole entry, looked up): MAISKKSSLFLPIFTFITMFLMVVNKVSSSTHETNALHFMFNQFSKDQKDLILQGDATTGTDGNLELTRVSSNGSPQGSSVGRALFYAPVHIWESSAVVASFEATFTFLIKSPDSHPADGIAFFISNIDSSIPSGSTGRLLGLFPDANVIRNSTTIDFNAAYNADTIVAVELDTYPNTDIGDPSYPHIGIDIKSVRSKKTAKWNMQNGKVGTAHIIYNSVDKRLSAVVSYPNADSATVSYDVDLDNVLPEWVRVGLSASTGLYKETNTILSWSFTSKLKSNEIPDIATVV
Chain of Focal adhesion kinase 1 (Homo sapiens) (Q05397 whole entry, looked up): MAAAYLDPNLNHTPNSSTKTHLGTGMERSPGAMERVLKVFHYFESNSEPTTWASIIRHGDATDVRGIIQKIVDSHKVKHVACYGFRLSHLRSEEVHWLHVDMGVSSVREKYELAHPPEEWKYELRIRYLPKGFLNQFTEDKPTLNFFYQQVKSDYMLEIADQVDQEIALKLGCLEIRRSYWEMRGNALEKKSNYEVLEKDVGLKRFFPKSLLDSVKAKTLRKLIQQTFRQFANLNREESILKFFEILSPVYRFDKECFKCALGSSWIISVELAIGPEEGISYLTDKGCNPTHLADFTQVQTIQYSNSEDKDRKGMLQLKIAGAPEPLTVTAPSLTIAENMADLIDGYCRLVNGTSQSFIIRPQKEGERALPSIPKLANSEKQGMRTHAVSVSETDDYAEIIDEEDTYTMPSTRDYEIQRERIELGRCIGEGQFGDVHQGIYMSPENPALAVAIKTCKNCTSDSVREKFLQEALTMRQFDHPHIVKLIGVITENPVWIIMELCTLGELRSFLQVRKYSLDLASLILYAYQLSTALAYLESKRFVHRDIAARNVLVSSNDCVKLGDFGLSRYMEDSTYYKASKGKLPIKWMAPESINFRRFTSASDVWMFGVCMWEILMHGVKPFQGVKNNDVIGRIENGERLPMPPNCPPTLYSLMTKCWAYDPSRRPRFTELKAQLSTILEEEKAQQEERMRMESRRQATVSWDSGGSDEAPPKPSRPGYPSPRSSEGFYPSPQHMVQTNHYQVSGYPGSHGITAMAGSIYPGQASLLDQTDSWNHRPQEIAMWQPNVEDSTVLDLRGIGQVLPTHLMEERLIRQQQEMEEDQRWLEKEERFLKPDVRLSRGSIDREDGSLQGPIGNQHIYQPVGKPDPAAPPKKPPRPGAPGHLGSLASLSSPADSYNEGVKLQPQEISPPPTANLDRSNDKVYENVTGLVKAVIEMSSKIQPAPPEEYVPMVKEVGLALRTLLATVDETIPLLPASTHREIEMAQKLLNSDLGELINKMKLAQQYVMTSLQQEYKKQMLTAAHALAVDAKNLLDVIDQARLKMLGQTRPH

Regarding `CCN1C(=O)[C@H]2[C@H]3[C@H](O)[C@H](O)CC(=NOC[C@@H](C)[C@H](OCc4ccccc4)C(C)C)[C@@H]3CC[C@H]2C1=O`, the composite z-score was 0.665 in assay [1]; -0.152 in assay [3]; -0.131 in assay [4]; -0.0205 in assay [5]; 0.276 in [6]; -0.504 in [7]. In addition, the composite z-score was 0.614 in assay [8]; -0.13 in [9]; -0.223 in assay [10]; 0.0486 in [11]; 0.472 in assay [12]; -0.0745 in assay [13]. In addition, the composite z-score in assay [14] was 0.58; in assay [15], -0.0316; in [16] it was -0.109; in assay [18], 0.192; in [19], 0.564. In addition, the composite Z-score in assay [2] is 0.0576 (inactive). Moreover, the figures for the z-score in [17] and in assay [20] were -0.925 and 0.646 (inactive), respectively.

For `CC(=O)OC[C@H]1O[C@H](CCON=C(C)CCC(=O)OC[C@H]2O[C@H](C#Cc3ccccc3)C=C[C@@H]2Oc2ccc(C)cc2)C=C[C@@H]1OC(C)=O`, the composite z-score was 0.208 in [1]; 0.0322 in assay [3]; -0.204 in assay [4]; -0.085 in assay [5]; 0.1 in [6]; 0.448 in assay [7]. Besides, the composite z-score in [8] was determined as 0.287; in assay [9], 0.401; in assay [10] it was 0.194; in assay [11], 0.0004; in assay [12], 0.125; in [13], 0.369. For the same compound, the composite z-score in assay [14] amounted to 0.185; in assay [15] it was 0.496; in assay [16], 0.592; in assay [18] it was 0.802; in assay [19], 0.0698. In addition, in assay [2], the composite Z-score is 0.131 (inactive). Moreover, the z-score was -0.518 in assay [17] and 0.54 (inactive) in assay [20].

For `Cc1cc(C)c(-c2cc([C@H](C)ON=C3[C@H]4CCn5c(=O)n(-c6ccccc6)c(=O)n5[C@H]4[C@H](O)[C@@H]4O[C@H]34)on2)c(C)c1`, the composite z-score in [1] is 0.652; in assay [3], 0.125; in assay [4], -0.205; in [5] it was 0.311; in [6], 0.486; in assay [7] it was 0.0647. Also, the composite z-score in [8] was 0.416; in assay [9], 0.231; in [10] it was 0.706; in assay [11] it was -0.286; in assay [12], 0.748; in assay [13], 0.422. Moreover, the composite z-score in [14] was 0.382; in assay [15], 0.692; in assay [16], 0.627; in assay [18] it was 0.652; in [19], -0.0095. Besides, the composite Z-score in assay [2] was -0.853 (inactive). Besides, the z-score was 1.32 in assay [17] and 0.154 (inactive) in [20].

In the case of `CC(=O)OC[C@H]1O[C@@H](ON=C[C@@H](C)[C@H](OCc2ccccc2)C(C)C)[C@H](OC(C)=O)[C@@H](OC(C)=O)[C@@H]1OC(C)=O`, the composite z-score in assay [1] was -0.25; in assay [3] it was -0.0672; in [4], -0.159; in assay [5] it was -0.934; in assay [6], -0.0857; in assay [7] it was -0.246. The composite z-score in assay [8] was 0.96; in [9] it was -0.838; in assay [10], 0.468; in assay [11], 0.133; in assay [12], -0.19; in assay [13] it was -0.0838. In addition, the composite z-score is -0.562 in assay [14]; -1 in assay [15]; 0.225 in [16]; -0.207 in assay [18]; -0.0716 in assay [19]. For the same compound, the composite Z-score in assay [2] is 0.0474 (inactive). For the same compound, the z-score is 1.32 in assay [17] and 0.0242 (inactive) in [20].

For the origin of these results see PubChem BioAssay.
